Inconclusive results are not listed. Active and inactive are the calls of the source.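 The calls were made as follows, unless noted: active = growth inhibition above 25% in both replicates, a cutoff set 3 SD above the mean; inconclusive = above 25% in only one replicate; inactive = the rest.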
Legend:
[1] = reducers of endogenous Her2 protein level, primary screen, SKBR3 breast tumor cells, AlphaScreen, ATP viability (AID 461;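 active = Her2 level under about 52% in both replicate screens, with viability over 70% of control, limit read from the data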;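 as to Her2 level: lower value means less Her2 protein in the cells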;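 as to viability: percent of carrier control wells set as 100% viability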); conditions: 18-24 h, measured here: SKBR3 viability, ATP luminescence, at 10 µM
[2] = molecular target: Receptor tyrosine-protein kinase erbB-2 (Homo sapiens) (UniProt P04626); assay: as above; conditions: 18-24 h, at 10 µM, stronger effect = lower value
[3] = SK-BR-3 cell growth inhibitors, pilot screen, 24 h, human (AID 572;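 active = viability at or below 10% of carrier control in both of two separate runs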;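 also: compound exposure lasted between 18 and 24 h rather than exactly 24 h; 100% = carrier-treated control wells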); conditions: SK-BR-3 viability, CellTiter-Glo luminescence, at 10 µM, stronger effect = lower value
[4] = HUVEC growth inhibition – cell-based, human, primary screen (AID 575;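 active = viability at or below 30% in both replicate assays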;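 also: 100% = median of untreated cell wells with 0.1% DMSO on each plate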); conditions: HUVEC proliferation, CellTiter-Glo luminescence, 72 h; at 10 µM; stronger effect = lower value
[5] = growth inhibitors of H69AR lung tumor, primary screen, human, duplicate replicates (AID 580;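 active = viability at or under a set limit in both replicates, limit being median viability minus 3 SD, cut at about 48% in these data, passing the limit was not always enough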;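 also: 100% = mean luminescence of untreated wells and 0% = no signal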); conditions: H69AR lung tumor cells viability, ATP luminescence, 72 h; at 10 µM; stronger effect = lower value
[6] = reversal of MRP1-mediated doxorubicin resistance, pilot screen, H69AR cells, doxorubicin co-treatment (AID 601;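 active = viability loss from added drug above about 55%, and viability with drug at most 40%, in both replicates, limit read from the data, passing the limit was not always enough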); conditions: CellTiter-Glo, 72 h, at 10 µM; for differential viability (reversal): stronger effect = higher value
[7] = 384-well plate pilot, post-Golgi transport modulator project, inhibition of yeast transport mutant growth (AID 636; in the data active = inhibition above about 31%); conditions: absorbance 615 nm, about 18 h, stronger effect = higher value
[8] = growth suppression of yeast trafficking mutant, preliminary HTS, modulators of trafficking downstream of Golgi apparatus project, 1536-format plate, OD 615 nm (AID 637; in the data active = inhibition above about 30%); conditions: yeast transport mutant growth, absorbance 615 nm, 18 h; stronger effect = higher value
[9] = OD615 S. cerevisiae growth inhibition, permissive medium, pilot counter-assay, permissive growth control for S. cerevisiae lifespan shortening project (AID 705); conditions: OD615, 24 h, at 10 µM, stronger effect = higher value
[10] = Restrictive medium S. cerevisiae growth inhibition, OD615, pilot screen of yeast lifespan reduction project, restrictive growth control (AID 706;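 active = growth inhibition above a set limit, 3 SD over mean compound inhibition, in both replicates, cut at about 43% in these data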;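 also: modified DeaD lifespan yeast strain shifted to restrictive glucose medium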); conditions: OD615, 48 h, at 10 µM, stronger effect = higher value
[11] = viability gain of MRP-1-high H69AR cells under doxorubicin, pilot screen, MRP-1 activator project, CellTiter-Glo, duplicate (AID 807;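 active = viability increase at or above a cutoff of the median across tested compounds plus 3 SD, cut at about 8.5% in these data, passing the limit was not always enough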;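 also: compound pretreatment 18-22 h then 72 h combined with doxorubicin; 0% = doxorubicin alone and 100% = vehicle without doxorubicin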); conditions: H69AR viability with doxorubicin, CellTiter-Glo luminescence; at 10 µM; stronger effect = higher value
[12] = growth suppression of beta-catenin knockout HCT116, pilot screen, human colon tumor cells (AID 823;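 active = cell viability at or below a set limit in both duplicate runs, the limit being the all-compound median minus 4 SD, cut at about 23% in these data, passing the limit was not always enough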;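 also: 0% = wells killed by 20 µM Hyamine and 100% = untreated DMSO cell wells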); conditions: CellTiter-Glo, 60 h, at 10 µM, stronger effect = lower value
[13] = growth suppression of PTEN-deleted HCT116, pilot screen, cell-based, HCT116 clonal line, CellTiter-Glo (AID 824;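 active = viability at or below 27.92% in each of two runs, the all-compound median minus 4 SD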;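 also: 0% = 20 µM Hyamine control and 100% = vehicle cell control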); conditions: 60 h, at 10 µM, stronger effect = lower value
[14] = inhibitors of the yeast RAM network, pilot screen, dse1pr::URA3 reporter, 5-FOA selection (AID 869;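 active = inhibition over a set limit, the all-compound mean plus 3 SD, in both replicate runs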;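 also: 0% = DMSO wells with no growth and 100% = 10 µM 1-NA-PP1 with full growth; RAM network block rescues cells from 5-FOA so hits raise OD615 growth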); conditions: S. cerevisiae dse1pr::URA3 5-FOA growth, OD615, 2 d; at 10 µM; stronger effect = higher value; strain carries analog-sensitive mutant Cbk1 kinase
[15] = RAM signaling pathway blockade in yeast – S. cerevisiae, Pdr1DBD-CYC8 efflux-inhibited sensitized strain, primary screen (AID 1298;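 active = RAM network inhibition above 8.4% in each of two replicates, 3 SD over the compound average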;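 also: 0% = DMSO untreated cells without growth and 100% = 10 µM 1-NA-PP1 full growth; higher means more yeast growth rescued from 5-FOA killing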); conditions: S. cerevisiae cbk1-as DSE1-URA3 strain, 5-FOA growth OD615, 2 d; at 50 µM; stronger effect = higher value
[16] = H69AR cells + 2 uM doxorubicin, measured here: viability with 2 uM doxorubicin, stronger effect = lower value
[17] = H69AR cells, compound alone cytotoxicity

Chain of Receptor tyrosine-protein kinase erbB-2 (Homo sapiens) (P04626 whole entry, looked up): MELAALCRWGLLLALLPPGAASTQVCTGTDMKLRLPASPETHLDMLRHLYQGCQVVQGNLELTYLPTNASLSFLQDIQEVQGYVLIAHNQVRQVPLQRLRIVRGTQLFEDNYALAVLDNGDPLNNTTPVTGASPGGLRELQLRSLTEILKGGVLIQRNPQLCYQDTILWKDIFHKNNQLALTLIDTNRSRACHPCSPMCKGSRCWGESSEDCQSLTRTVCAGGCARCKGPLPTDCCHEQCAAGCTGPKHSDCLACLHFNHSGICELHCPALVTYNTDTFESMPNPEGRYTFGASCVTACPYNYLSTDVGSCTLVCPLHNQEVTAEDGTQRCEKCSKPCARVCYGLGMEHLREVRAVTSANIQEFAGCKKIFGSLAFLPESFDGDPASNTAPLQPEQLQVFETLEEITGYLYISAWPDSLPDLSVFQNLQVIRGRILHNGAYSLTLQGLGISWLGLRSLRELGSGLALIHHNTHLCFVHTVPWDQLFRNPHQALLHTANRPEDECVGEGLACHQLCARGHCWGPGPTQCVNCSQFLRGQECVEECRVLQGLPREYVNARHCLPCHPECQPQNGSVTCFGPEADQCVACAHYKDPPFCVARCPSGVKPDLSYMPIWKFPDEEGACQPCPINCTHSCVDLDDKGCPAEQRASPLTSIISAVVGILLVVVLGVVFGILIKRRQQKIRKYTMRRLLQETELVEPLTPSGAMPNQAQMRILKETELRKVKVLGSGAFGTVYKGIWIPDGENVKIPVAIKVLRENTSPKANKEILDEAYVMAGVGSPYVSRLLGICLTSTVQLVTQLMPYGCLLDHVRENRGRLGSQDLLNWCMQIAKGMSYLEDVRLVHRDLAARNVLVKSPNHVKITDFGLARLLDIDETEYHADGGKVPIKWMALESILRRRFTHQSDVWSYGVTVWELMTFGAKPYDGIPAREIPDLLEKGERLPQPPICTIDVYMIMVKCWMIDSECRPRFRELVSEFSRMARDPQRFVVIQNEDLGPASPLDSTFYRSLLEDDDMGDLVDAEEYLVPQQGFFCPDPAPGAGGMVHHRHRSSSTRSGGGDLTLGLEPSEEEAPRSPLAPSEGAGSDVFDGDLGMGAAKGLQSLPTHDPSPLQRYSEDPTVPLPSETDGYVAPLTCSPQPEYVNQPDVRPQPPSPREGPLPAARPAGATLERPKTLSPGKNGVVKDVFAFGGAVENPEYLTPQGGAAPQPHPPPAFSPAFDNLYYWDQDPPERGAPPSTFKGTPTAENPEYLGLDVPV

SMILES | viability [1] [%] | Her2 level [2] | viability [3] | viability [4] | viability [5] | differential viability (reversal) ([6]; H69AR cells + 2 uM doxorubicin) | viability [6, 16] [%] | viability [6, 17] [%] | inhibition [7] | inhibition [8] | growth inhibition [9] | growth inhibition [10] | viability increase [11] | viability [12] | viability [13] | inhibition [14] | RAM network inhibition [15]
N#Cc1nc(COc2ccccc2Cl)oc1N1CCCCCC1 | 96.5 | 104% (inactive) | 96.5% (inactive) | 79.6% (inactive) | 93.1% (inactive) | -3.75% (inactive) | 96.9 | 93.1 | -3.6% (inactive) | -3.17% (inactive) | 7.94% (inactive) | 6.52% (inactive) | 2.96% (inactive) | 98.7% (inactive) | 87.5% (inactive) | 2.3% (inactive) | 5.67% (inactive)
COc1ccc(OC)c2[nH]c(=O)c(CCNC(=O)C(C)C)cc12 | 109 | 118% (inactive) | 109% (inactive) | 83.2% (inactive) | 88.6% (inactive) | -1.89% (inactive) | 90.5 | 88.6 | -3.33% (inactive) | 1.83% (inactive) | -3.17% (inactive) | -5.05% (inactive) | -0.71% (inactive) | 108% (inactive) | 103% (inactive) | 0.005% (inactive) | 1.31% (inactive)
COCCOC(=O)c1[nH]c2c(c1C)C(=O)CC(c1ccco1)C2 (configuration not stated) | 85 | 71.5% (inactive) | 85% (inactive) | 57% (inactive) | 23.6% (active) | -37.2% (inactive) | 60.9 | 23.6 | 0.64% (inactive) | 5.67% (inactive) | -16% (inactive) | -15.1% (inactive) | -4.07% (inactive) | 18.9% (active) | 23.9% (active) | 2.79% (inactive) | 2.52% (inactive)
O=C(Nc1ccccc1)c1cnc2n(c1=O)CCS2 | 92.5 | 88% (inactive) | 92.5% (inactive) | 101% (inactive) | 91.1% (inactive) | -2.48% (inactive) | 93.5 | 91.1 | -4.8% (inactive) | -0.49% (inactive) | -8.84% (inactive) | 5.01% (inactive) | -0.69% (inactive) | 104% (inactive) | 97.2% (inactive) | 1.94% (inactive) | 2.15% (inactive)
O=C(c1cc(C2CC2)on1)N1CCN(C(c2ccccc2)c2ccccc2)CC1 | 84.5 | 95.5% (inactive) | 84.5% (inactive) | 113% (inactive) | 87.7% (inactive) | -6.88% (inactive) | 94.6 | 87.7 | 0.9% (inactive) | -0.83% (inactive) | -17.5% (inactive) | -18.4% (inactive) | 2.29% (inactive) | 90.9% (inactive) | 76.8% (inactive) | 0.66% (inactive) | 7.26% (inactive)
CCOc1ccccc1C1C(C(=O)Nc2ccc(OC)cc2)=C(C)Nc2nc(CCCO)nn21 (configuration not stated) | 87.5 | 89.5% (inactive) | 87.5% (inactive) | 84.4% (inactive) | 91.3% (inactive) | 8.7% (inactive) | 82.6 | 91.3 | -0.4% (inactive) | -2.17% (inactive) | -9.82% (inactive) | -7.01% (inactive) | -0.17% (inactive) | 109% (inactive) | 98.7% (inactive) | 0.865% (inactive) | 1.36% (inactive)
